Compound activity deposited in PubChem by several laboratories.
Shown are actives, neighbours in structure and some others; about 7% of the full set was active somewhere.
proKLK7 act: activators of human kallikrein-7 zymogen; P49862; purified proKLK7, EDANS-DABCYL substrate fluorescence; 100% is mature enzyme control, 0% vehicle; activation, % at 7 µM; 370,000 tested, 0.9% active; AID 652039;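 active = activation above the mean of all tested compounds plus 3 SD, computed per campaign excluding outliers beyond control limits, cut at about 13% in these data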
ADAM10 inh: inhibitors of human ADAM10 | O14672 | recombinant ADAM10, EDANS/DABCYL FRET peptide cleavage, 3 h | inhibition, % at 7 µM | 370,000 tested, 0.62% active | AID 720582;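 active = inhibition above a per-campaign cutoff equal to the mean of compounds falling between control-based bounds plus 3 SD, cut at about 20% in these data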;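 note: 0% = DMSO wells while the 100% control is not disclosed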
AHR act: human AHR activation | 320,000 tested, 2.5% active | activation, % at 5 µM | AHR-responsive luciferase reporter cells, luminescence | P35869 | AID 2796; in the data active = activation above about 47%;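 note: 0% = vehicle wells and 100% = reference agonist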
Target sequence (P35869 whole entry, looked up): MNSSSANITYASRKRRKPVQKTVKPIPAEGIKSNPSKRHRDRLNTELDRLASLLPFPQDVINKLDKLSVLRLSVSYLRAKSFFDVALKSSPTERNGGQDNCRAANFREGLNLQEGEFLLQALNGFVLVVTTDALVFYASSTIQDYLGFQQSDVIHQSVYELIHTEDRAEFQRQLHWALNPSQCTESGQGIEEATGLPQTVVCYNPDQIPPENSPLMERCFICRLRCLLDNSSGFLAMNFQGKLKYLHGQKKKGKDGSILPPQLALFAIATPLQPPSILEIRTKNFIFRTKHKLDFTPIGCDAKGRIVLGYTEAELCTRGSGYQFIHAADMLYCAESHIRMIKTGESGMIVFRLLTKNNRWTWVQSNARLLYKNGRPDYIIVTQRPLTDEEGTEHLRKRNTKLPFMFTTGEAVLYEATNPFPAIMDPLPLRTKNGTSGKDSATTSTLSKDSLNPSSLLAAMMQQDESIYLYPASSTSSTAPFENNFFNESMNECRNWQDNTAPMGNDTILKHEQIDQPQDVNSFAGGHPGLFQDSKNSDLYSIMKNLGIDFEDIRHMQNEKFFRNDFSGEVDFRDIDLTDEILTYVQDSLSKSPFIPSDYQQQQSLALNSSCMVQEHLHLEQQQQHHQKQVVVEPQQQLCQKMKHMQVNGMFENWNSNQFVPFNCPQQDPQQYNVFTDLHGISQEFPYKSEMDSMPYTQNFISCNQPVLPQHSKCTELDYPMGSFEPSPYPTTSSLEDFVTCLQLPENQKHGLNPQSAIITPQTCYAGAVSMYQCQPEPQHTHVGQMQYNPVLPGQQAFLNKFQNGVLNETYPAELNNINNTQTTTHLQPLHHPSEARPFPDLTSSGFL
ADAM17 inh: ADAM17 inhibition, QFRET primary screen | P78536 | recombinant ADAM17, EDANS/DABCYL FRET peptide cleavage | inhibition, % at 6.95 µM | 370,000 tested, 0.83% active;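 active = inhibition above the mean of compounds lying between control limits plus 3 SD, set per campaign, cut at about 8.5% in these data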;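 note: 0% = DMSO-only wells as the low control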
GRIN3A LBD mod: NR3A (human) ligand-binding domain modulation; NR3A LBD differential scanning fluorimetry, Tm shift; 0% = protein alone, 100% = glycine-bound protein; Tm shift relative to glycine control, % at 25 µM; 340,000 tested, 2.5% active;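 active = melting temperature shift of at least 10% of the positive control shift, at one fixed dose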
rCAG binder: molecules binding r(CAG) RNA repeats | inhibition, % at 3 µM | 370,000 tested, 1.3% active | AID 651821 | r(CAG) RNA repeat, TO-PRO-1 dye displacement fluorescence;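 active = inhibition above the plate cutoff, the mean of all test compounds on that plate plus 3 SD, cut at about 35% in these data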;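 note: 0% = DMSO alone and 100% = 100 µM mitoxantrone as full dye displacement; higher means more dye released from RNA so lower well fluorescence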
An asterisk follows results filed as active.

Results for Cc1ccc2nc(-c3ccc(NC(=O)CCN4C(=O)c5ccccc5C4=O)cc3)sc2c1 ?
proKLK7 act: 0; ADAM10 inh: inactive; AHR act: 16; ADAM17 inh: -430; GRIN3A LBD mod: 18*; rCAG binder: 6

What do the screens show for `O=C(CCCN1C(=O)/C(=C/c2ccccc2)SC1=S)Nc1cccc(O)c1`?
proKLK7 act: 0; ADAM10 inh: 12; AHR act: 0; ADAM17 inh: 7; GRIN3A LBD mod: 12*; rCAG binder: 8

How did O=C(NC1CCCC1)c1nc(-c2ccco2)oc1-c1ccccc1 do in these assays?
proKLK7 act: -1; ADAM10 inh: -84; ADAM17 inh: -19; rCAG binder: 35*

Results for C[C@@H]1CNC(=O)c2c(C(=O)N3CCN(c4ccccc4)CC3)ncn21 ?
proKLK7 act: 0; ADAM10 inh: -34; ADAM17 inh: -2; rCAG binder: 3

How did COC(=O)c1ccc(Cn2nc(C)cc2C)cc1 do in these assays?
proKLK7 act: 0; ADAM10 inh: -1; AHR act: 1; ADAM17 inh: -3; GRIN3A LBD mod: 1; rCAG binder: -4

Results for CC(=O)NC(Cc1ccc2c(c1)OCO2)C(=O)N1CCCC1 (configuration not stated) ?
proKLK7 act: -1; ADAM10 inh: -16; ADAM17 inh: -5; rCAG binder: 5

What do the screens show for `Cc1ccc(NC(=O)CSc2nnc(CSc3nc(C)cc(C)n3)n2Cc2ccco2)c(C)c1`?
proKLK7 act: 0; ADAM10 inh: 2; AHR act: -1; ADAM17 inh: 2; GRIN3A LBD mod: -1; rCAG binder: -11

What do the screens show for `Cc1ccc(NC(=O)Cc2ccc(F)cc2)c(S(=O)(=O)N2CCOCC2)c1`?
proKLK7 act: 0; ADAM10 inh: -4; ADAM17 inh: -2; rCAG binder: 1

Results for CC(C)/C=C1\CCc2c([nH]c3ccccc23)C1=O ?
proKLK7 act: -1; ADAM10 inh: -17; AHR act: 57*; ADAM17 inh: -8; GRIN3A LBD mod: 0; rCAG binder: 2

What do the screens show for `Nc1ccc(NC(=S)Nc2ccccc2)cc1`?
proKLK7 act: 1; ADAM10 inh: -3; ADAM17 inh: -1; GRIN3A LBD mod: 25*; rCAG binder: 6

What do the screens show for `CCOc1ccc(C(C)C)cc1S(=O)(=O)Nc1ccc(Cl)cn1`?
proKLK7 act: 0; ADAM10 inh: 5; AHR act: -1; ADAM17 inh: -3; GRIN3A LBD mod: 12*; rCAG binder: -1

Results for CC(C)C(c1nnnn1Cc1ccccc1)N1CCN(Cc2ccco2)CC1 (configuration not stated) ?
proKLK7 act: 0; ADAM10 inh: -9; AHR act: 0; ADAM17 inh: -4; GRIN3A LBD mod: 1; rCAG binder: -12

What do the screens show for `O=C(Nc1ccc(Cl)cc1)Nc1ccccc1Sc1ncc([N+](=O)[O-])s1`?
proKLK7 act: -1; ADAM10 inh: -2; AHR act: 66*; ADAM17 inh: -2; GRIN3A LBD mod: 13*; rCAG binder: 13

Results for O=c1[nH]c(C(F)(F)F)nc2c1nc1n2CCC1 ?
proKLK7 act: 0; ADAM10 inh: -12; ADAM17 inh: -1; rCAG binder: 0

Results for O=C(Nc1ccc2c(c1)OCCO2)c1cc(-c2ccccc2)nc2ccccc12 ?
proKLK7 act: 1; ADAM10 inh: 9; AHR act: 0; ADAM17 inh: 2; GRIN3A LBD mod: -9; rCAG binder: 12

Results for O=C(NCCCN1CCc2ccccc2C1)Nc1ccc(Br)cc1 ?
proKLK7 act: 0; ADAM10 inh: 3; AHR act: 61*; ADAM17 inh: -1; GRIN3A LBD mod: 2; rCAG binder: -4

How did CN(C)S(=O)(=O)c1cc(NC(=O)CSc2nn(-c3ccc(Cl)cc3)c(=S)s2)ccc1Cl do in these assays?
proKLK7 act: 0; ADAM10 inh: 5; AHR act: 5; ADAM17 inh: -1; GRIN3A LBD mod: 16*; rCAG binder: 20

Results for CC(=O)c1c(C)[nH]c(C(=O)Nc2nc(-c3ccc(-c4ccccc4)cc3)cs2)c1C ?
proKLK7 act: 0; ADAM10 inh: -1; AHR act: 4; ADAM17 inh: -2; GRIN3A LBD mod: 11*; rCAG binder: 6

Results for Cc1cc(NC(=O)CSc2nc3c(sc4ccccc43)c(=O)n2CCc2ccccc2)n[nH]1 ?
proKLK7 act: 1; ADAM10 inh: 12; AHR act: 4; ADAM17 inh: 3; GRIN3A LBD mod: 27*; rCAG binder: 3

What do the screens show for `C=CCn1c(SCc2c(C)noc2C)nc2cc(C(=O)O)ccc2c1=O`?
proKLK7 act: 1; ADAM10 inh: -6; AHR act: -1; ADAM17 inh: 0; GRIN3A LBD mod: -1; rCAG binder: 13

Results for COc1ccc2nc(C)cc(N/N=C/c3cccc(OC)c3O)c2c1 ?
proKLK7 act: 0; ADAM10 inh: -4; AHR act: 111*; ADAM17 inh: 1; GRIN3A LBD mod: -1; rCAG binder: 24

How did CCCCOc1ccc(C2OC34CCCCC3C(C#N)(C#N)C2(C#N)C(=N)O4)cc1 (configuration not stated) do in these assays?
AHR act: 2; GRIN3A LBD mod: -3

What do the screens show for `CN1C(=O)/C(=C/c2ccc(OC(=O)c3ccco3)cc2)SC1=S`?
proKLK7 act: 1; ADAM10 inh: -5; AHR act: 4; ADAM17 inh: -2; GRIN3A LBD mod: 1; rCAG binder: 1

What do the screens show for `Cc1ccc(NC(=O)OCCCN2C(=O)CCC23CCC(C)CC3)cc1` (configuration not stated)?
proKLK7 act: 0; ADAM10 inh: 8; ADAM17 inh: 5; rCAG binder: -1

How did O=C(/C=C(\Nc1cccc(F)c1)c1ccccc1)c1ccccc1 do in these assays?
proKLK7 act: 2; ADAM10 inh: -7; ADAM17 inh: -3; rCAG binder: 3

How did CC1=Nc2ccc(C)cc2/C1=C/c1c(N)n2nc(CC(=O)N3CCOCC3)sc2nc1=O do in these assays?
proKLK7 act: 0; ADAM10 inh: -4; AHR act: 2; ADAM17 inh: -4; GRIN3A LBD mod: 7; rCAG binder: 21

How did CCOC(=O)C(=O)N(Nc1ccc(C)cc1)c1ccc(C)cc1 do in these assays?
proKLK7 act: -1; ADAM10 inh: -1; AHR act: 14; ADAM17 inh: 3; GRIN3A LBD mod: 11*; rCAG binder: -6

Results for COc1cccc(-c2nnc(-c3ccc(C(F)(F)F)cc3)o2)c1 ?
proKLK7 act: 1; ADAM10 inh: -10; AHR act: -3; ADAM17 inh: 0; GRIN3A LBD mod: 2; rCAG binder: 7
